Only some compounds are listed: those with a hit (about 5.4% of all), similar ones and a draw of the others.
Six1-Eya2 inh: inhibitors of human Six1/Eya2 interaction. Q15475+O00167. AlphaScreen GST-Six1/His-Eya2 binding, biochemical; active compounds read low. activity change, % (test concentration not listed). actives 0.56% (n = 360,000). AID 651725; in the data active means activity change below about -65%; inconclusive means mostly about -30% to -63%
Target sequence (O00167 whole entry, looked up): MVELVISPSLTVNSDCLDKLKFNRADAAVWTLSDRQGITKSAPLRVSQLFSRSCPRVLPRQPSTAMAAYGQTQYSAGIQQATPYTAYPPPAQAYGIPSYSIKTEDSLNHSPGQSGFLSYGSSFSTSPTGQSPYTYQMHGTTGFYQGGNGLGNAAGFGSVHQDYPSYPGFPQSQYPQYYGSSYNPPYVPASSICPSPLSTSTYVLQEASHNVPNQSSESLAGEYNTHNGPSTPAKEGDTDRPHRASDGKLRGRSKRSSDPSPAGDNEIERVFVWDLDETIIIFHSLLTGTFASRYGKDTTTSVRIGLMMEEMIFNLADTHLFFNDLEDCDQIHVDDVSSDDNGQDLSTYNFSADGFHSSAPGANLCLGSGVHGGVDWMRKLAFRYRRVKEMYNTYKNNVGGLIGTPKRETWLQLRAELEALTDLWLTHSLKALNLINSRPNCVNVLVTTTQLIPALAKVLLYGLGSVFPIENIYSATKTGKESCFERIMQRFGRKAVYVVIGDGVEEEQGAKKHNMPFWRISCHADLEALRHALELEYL
Target sequence (Q15475 whole entry, looked up): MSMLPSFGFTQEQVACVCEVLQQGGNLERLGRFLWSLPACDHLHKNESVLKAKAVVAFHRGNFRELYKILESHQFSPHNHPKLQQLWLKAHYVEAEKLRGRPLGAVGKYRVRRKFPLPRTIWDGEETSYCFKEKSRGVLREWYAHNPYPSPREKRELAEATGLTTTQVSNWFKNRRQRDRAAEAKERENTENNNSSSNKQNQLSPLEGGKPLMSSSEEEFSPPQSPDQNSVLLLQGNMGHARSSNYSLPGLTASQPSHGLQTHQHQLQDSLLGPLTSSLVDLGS
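GST-Six1 + His-Eya2 (5X stock: 250/500 nM); Tris pH 8.0, 300 mM NaCl, 0.05% BSA, 0.02% Tween 20; GSH donor/Ni acceptor beads; 1 h 37 °C dark; AlphaScreen readout.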
CtBP-E1A inh: inhibitors of CtBP/E1A interaction; actives 0.49% (n = 340,000); activity change, % (test concentration not listed); AlphaScreen GST-E1A/His-CtBP binding, 1536-well; active compounds read low; in the data active means activity change below about -65%; inconclusive means mostly about -30% to -63%
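Homogeneous bead-based format: GST-tagged E1A captured on glutathione donor beads, His-tagged CtBP on nickel acceptor beads; compounds precede bead addition by 2 h at 37 °C.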
RORgamma inh: ROR gamma (mouse) transcription inhibition. Drosophila S2 Gal4-RORgamma UAS-luciferase reporter, 20 h. actives 5.4% (n = 310,000). Potency, µM (doses to about 53.6 µM), actives largely listed as inhibitors. P51450; further: nearly all actives have a fitted effect of over 60% in size
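ROR gamma transcriptional activity was tracked as Gal4-UAS luciferase output in stably transfected Drosophila Schneider cells, with compound added 1 hr before 700 uM copper sulfate induction and a 20 hr ambient-temperature incubation.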
VP16 counter: counter-screen for ROR gamma inhibitors: Gal4-VP16 reporter; actives 3.5% (n = 310,000); Drosophila S2 Gal4-VP16 UAS-luciferase, luminescence, 20 h; Potency, µM (titrated, usually from 53.6 µM), usual class: inhibitors; AID 2546;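 further: Gal4-VP16 expression switched on by copper sulfate through the metallothionein promoter; nearly all actives have a fitted effect of over 50% in size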
p53 reactivation: re-activators of mutant p53. H1299 p53-A138V BP100-luciferase reporter, luminescence, 24 h. Potency, µM (series often up to 92.2 µM), hits mostly activators. actives 0.063% (n = 320,000); further: nearly all actives have a fitted effect of over 45% in size
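H1299 (p53-null), stable ts p53-A138V + BP100-Luc; 1000 cells/well, Opti-MEM/10% FBS; cpd 4 pt, 1:5; 24 h, 37 deg C, 5% CO2; detection reagent 10 min RT; luminescence.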
Large screens that a line does not name were inactive. Unless noted, the call rests on the fitted dose curve; in most records, active means well fitted curve in the direction sought with a large enough effect; inconclusive means small, poorly fitted or top-dose-only effect, or another doubt; inactive means no such curve, though single readings can be large; an effect the other way counts as inactive or inconclusive.

CCOc1ccc(C(=O)CC(NCc2cccs2)C(=O)O)cc1 (configuration not stated)	RORgamma inh 4.5µM, VP16 counter 13µM
Cc1cc(C)n(-c2nc(NCc3cccnc3)c3c4c(sc3n2)COC(C)(C)C4)n1	RORgamma inh 4µM, VP16 counter 6.3µM
O=C(Cc1csc(N2CCOCC2)n1)N/N=C/c1ccc(O)c(O)c1O	Six1-Eya2 inh -73, CtBP-E1A inh inconclusive
COc1ccc(C2=Nn3c(nnc3-c3ccc(OC)cc3OC)SC2)cc1	RORgamma inh inconclusive (no result: Six1-Eya2 inh, CtBP-E1A inh, p53 reactivation)
CN1CCc2c(sc(NC(=O)c3cc4cc([N+](=O)[O-])ccc4s3)c2C(N)=O)C1	RORgamma inh 5.6µM, VP16 counter 3.2µM (no result: Six1-Eya2 inh, CtBP-E1A inh)
Cn1c(=O)n(C)c2cc(/C=N/NC(=S)NCc3ccccc3)ccc21	Six1-Eya2 inh inconclusive, RORgamma inh 10µM, VP16 counter inconclusive
O=C(Nc1ccc([N+](=O)[O-])cc1)Nc1nc(-c2ccc(Cl)s2)cs1	RORgamma inh 4µM, VP16 counter 0.89µM
CCCCCCN1C=CC(=C2C(=O)c3ccccc3C2=O)C=C1	none
CCCCC(=O)N(C)c1c(CC)nc2c(OCC(=O)N(C)C)cccn12	none (no result: RORgamma inh, VP16 counter, p53 reactivation)
CCn1ncc(/C=N\NC(=O)c2csc3ccccc23)c1C	RORgamma inh 10µM, VP16 counter inconclusive, p53 reactivation inconclusive
Cc1ccc(OCCN2CCN(C(=O)CCC(=O)Nc3nnc(C)s3)CC2)cc1	RORgamma inh inconclusive
Cc1ccc(Cl)cc1NC(=O)COC(=O)c1ccccc1O	none
C/C(=N\NC(=O)c1ccc(C)cc1C)c1ccc2c(c1)OCO2	none
O=C(O)COc1ccc(C=C2SC(=S)N(c3ccccc3)C2=O)cc1	CtBP-E1A inh -92 (no result: RORgamma inh, VP16 counter, p53 reactivation)
CC(NC(=O)NNC(N)=S)(C(F)(F)F)C(F)(F)F	RORgamma inh inconclusive, VP16 counter 20µM
CC[C@@H](C(=O)[C@@H](C)[C@@H](O)[C@H](C)CCc1ccc(C)c(O)c1C(=O)O)[C@H]1O[C@](CC)([C@H]2CC[C@](O)(CC)[C@H](C)O2)C[C@@H]1C	RORgamma inh inconclusive, VP16 counter 6.3µM (no result: p53 reactivation)
COc1ccc(NC(=O)CCCN2C(=O)C(c3ccccc3)Oc3cccnc32)c(OC)c1 (configuration not stated)	none
Cc1ccc(Cl)cc1NC(=O)c1cc2ccccc2cc1O	RORgamma inh 5µM, VP16 counter 2.8µM
CCOc1ccccc1C(=O)N1CCN(c2ccc(C(F)(F)F)cn2)CC1	RORgamma inh inconclusive
S=C(N/N=C/c1ccc2ncccc2c1)Nc1cccnc1	RORgamma inh 4.47µM, VP16 counter inconclusive
COc1cccc(/C=N/NC(=O)CNC(=O)C(c2ccccc2)c2ccccc2)c1O	Six1-Eya2 inh inconclusive, CtBP-E1A inh inconclusive, RORgamma inh 1.8µM, VP16 counter inconclusive, p53 reactivation inconclusive
CC(=O)Nc1ccc(NC(=S)NC(=O)c2ccc(C(C)(C)C)cc2)cc1	RORgamma inh inconclusive (no result: Six1-Eya2 inh, CtBP-E1A inh, p53 reactivation)
Cc1ccc(C(C)C)c(OCC(=O)Nc2ccccc2N2CCN(C)CC2)c1	RORgamma inh inconclusive, VP16 counter 13µM
C=CCn1c(-c2ccccc2)n[nH]c1=S	RORgamma inh inconclusive
Cc1ccc(C(=O)Cc2ccccc2)cc1	none (no result: RORgamma inh, VP16 counter, p53 reactivation)
CC(Sc1ccc(S(=O)(=O)N2CCN(C)CC2)cn1)C(=O)NC1(C#N)CCCCC1 (configuration not stated)	none (no result: RORgamma inh, VP16 counter)
COc1ccc(-c2nc(-c3ccccc3)c(-c3cccs3)[nH]2)cc1OC	Six1-Eya2 inh inconclusive, VP16 counter inconclusive
Cc1nn(C)c(C)c1NC(=O)CCl	none
Cc1ccn2c(NC3CCCC3)c(-c3cccs3)nc2c1	RORgamma inh 10µM
CCOC(=O)c1cccc(Nc2ncnc3ccccc23)c1	RORgamma inh inconclusive
O=C(N/N=C/c1cn[nH]c1-c1ccc(Cl)cc1)c1ccc([N+](=O)[O-])cc1	RORgamma inh 10µM, VP16 counter inconclusive
CCOC(=O)C1CCN(c2ncnc3c2cnn3-c2ccccc2)CC1	none
COc1ccc(C(=O)NC(=S)NNC(=O)c2ccco2)cc1	RORgamma inh 11µM, VP16 counter inconclusive
CC(C)CC(N)c1csc(Nc2cnccn2)n1 (configuration not stated)	Six1-Eya2 inh inconclusive, CtBP-E1A inh -75 (no result: RORgamma inh, VP16 counter, p53 reactivation)
O=S1(=O)C2CC3C=CC2(O3)C(O)C(Cc2ccccc2)N1Cc1cccc(F)c1 (configuration not stated)	none (no result: Six1-Eya2 inh, CtBP-E1A inh, p53 reactivation)
COc1cc2c(cc1OC)-c1c(oc3cc(O)cc(O)c3c1=O)CO2	RORgamma inh inconclusive, VP16 counter 20µM (no result: Six1-Eya2 inh, CtBP-E1A inh, p53 reactivation)
CCCCNC(=S)NNC(=O)c1csc(CC)c1	RORgamma inh inconclusive, VP16 counter inconclusive, p53 reactivation inconclusive
Fc1ccc(Oc2nc(-c3ccccn3)nc3ccccc23)cc1	RORgamma inh 0.71µM, VP16 counter 2.5µM
CC(C)C(=O)NC(c1cccc([N+](=O)[O-])c1)c1ccc2cccnc2c1O (configuration not stated)	Six1-Eya2 inh -94.0, RORgamma inh 2.82µM, VP16 counter 2.51µM
CCCn1c(=S)[nH]c2sc3c(c2c1=O)CCCC3	RORgamma inh 0.28µM, VP16 counter 0.89µM
CCOC(=O)c1ccccc1NC(=O)c1cn(CC)c2nc(C)ccc2c1=O	RORgamma inh 11µM, VP16 counter inconclusive, p53 reactivation inconclusive
N#C/C(=C\c1ccc(N2CCOCC2)c([N+](=O)[O-])c1)c1nc2ccccc2[nH]1	CtBP-E1A inh inconclusive, RORgamma inh inconclusive, VP16 counter inconclusive
CC(=O)O[C@H]1C2=C(C(=O)[C@H]3O[C@@H]31)[C@@H]1[C@@H]3[C@@H](C)OC=C4[C@H](O)[C@H]5O[C@@H]5C(=O)[C@]43C2O[C@H]1C	none (no result: Six1-Eya2 inh, CtBP-E1A inh, p53 reactivation)
CCc1ccccc1N1C(=O)CC(Sc2nccc(C)n2)C1=O (configuration not stated)	RORgamma inh inconclusive, VP16 counter inconclusive (no result: CtBP-E1A inh)
COc1ccc(N2CCN(C(=S)Nc3ccc(OC)cc3OC)CC2)cc1	none
O=C(N/N=C/c1ccccc1)c1cccc2ccccc12	none (no result: RORgamma inh, VP16 counter, p53 reactivation)
CCN1/C(=C2\C(=O)N(C)C(=S)N2C)C=Cc2ccccc21	Six1-Eya2 inh inconclusive
O=C(Nc1ncc(Cc2ccc(Cl)cc2Cl)s1)c1ccc([N+](=O)[O-])cc1	RORgamma inh 2.2µM, VP16 counter 3.5µM

High-throughput results: PubChem BioAssay, National Center for Advancing Translational Sciences (NCATS)
